Screening data: PubChem, National Center for Advancing Translational Sciences (NCATS)
NPC1 prom act: activators of NPC1 promoter; Huh7 NPC1 promoter luciferase reporter, 24 h; Potency, µM (top dose mostly 9.22 µM), usual class: activators; hit rate 2.4% among 320,000; AID 485313; further: nearly all actives have a fitted effect of over 60% in size
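Stable NPC1-promoter luciferase Huh7 line; cpd (DMSO) 24 h, 37 °C, 5% CO2; Amplite luciferase reagent 10 min RT; luminescence readout. qHTS format.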
ELG1 genotoxic: inducers of genotoxicity in HEK293T ELG1-luciferase cells; HEK293T ELG1-luciferase reporter, luminescence, 16 h; Potency, µM (top dose mostly 46 µM), most hits filed as activators; hit rate 1.3% among 330,000; further: nearly all actives have a fitted effect of over 60% in size
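HEK293T cells expressing luciferase-tagged ELG1 were exposed to compound or DMSO vehicle for 16 hr at 37 °C and 5% CO2. Luciferase activity was then measured with ONE-Glo after 30 min at room temperature.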
FLuc modulator: inhibits or activates purified firefly luciferase, miR-21 counter-screen | purified FLuc, Km substrates, luminescence inhibition | Potency, µM (highest dose often 57.5 µM), hits mostly inhibitors | hit rate 6.9% among 360,000 | AID 588342; further: nearly all actives have a fitted effect of over 55% in size
Target sequence (P08659 whole entry, looked up): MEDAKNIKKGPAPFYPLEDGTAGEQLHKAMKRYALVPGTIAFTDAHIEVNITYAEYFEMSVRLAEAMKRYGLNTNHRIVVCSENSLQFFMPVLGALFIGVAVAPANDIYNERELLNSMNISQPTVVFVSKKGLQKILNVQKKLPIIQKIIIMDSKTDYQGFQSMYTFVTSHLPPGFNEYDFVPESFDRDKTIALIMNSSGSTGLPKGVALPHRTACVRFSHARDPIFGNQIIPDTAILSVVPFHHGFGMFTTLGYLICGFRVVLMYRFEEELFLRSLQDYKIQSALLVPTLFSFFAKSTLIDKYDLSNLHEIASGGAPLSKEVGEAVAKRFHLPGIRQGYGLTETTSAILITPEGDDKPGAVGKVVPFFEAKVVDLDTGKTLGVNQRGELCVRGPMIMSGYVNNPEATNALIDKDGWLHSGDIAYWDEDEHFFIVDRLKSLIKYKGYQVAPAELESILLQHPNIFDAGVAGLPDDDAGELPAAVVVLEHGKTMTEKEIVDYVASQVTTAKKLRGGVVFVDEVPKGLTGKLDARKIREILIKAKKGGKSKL
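Purified P. pyralis luciferase (10nM final) with 10uM D-luciferin and 10uM ATP (Km levels) in 50mM Tris acetate pH 7.5, 10mM Mg acetate, 0.01% Tween-20, 0.05% BSA; qHTS 6-point titration, ~60 µM downward; luminescence read.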
SMN2 splice enh: enhancers of SMN2 splice variant expression; HEK293 SMN2-luciferase splicing reporter, luminescence, 30-36 h; Potency, µM (series often up to 46.1 µM), actives largely listed as activators; hit rate 2.8% among 210,000; AID 1458; further: nearly all actives have a fitted effect of over 55% in size
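qHTS luciferase splicing reporter: luminescence rises when SMN2 exon 7 is included in transfected HEK293 cells. Compound exposure lasted 30-36 h at 37C, with 4.5 mM final sodium butyrate as control, followed by a ONE-Glo read.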
ELG1 DNA repair: blocks ELG1-dependent DNA repair in HEK293T cells; HEK293T ELG1-luciferase reporter, luminescence, 16 h; DNA damage induced by 5-fluorouridine; Potency, µM (highest dose often 46.1 µM), actives largely listed as inhibitors; hit rate 2.3% among 330,000; further: nearly all actives have a fitted effect of over 55% in size
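Reporter activity after DNA damage by 5-fluorouridine is monitored. Compound-treated cells incubate 16 hr at 37 °C, then ONE-Glo is added for 30 min before luminescence reading.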
Rab9 promoter act: activates the Rab9 promoter; AID 485297; Potency, µM (top dose mostly 9.22 µM), actives largely listed as activators; hit rate 2.8% among 320,000; Huh7 Rab9 promoter-luciferase reporter, luminescence, 24 h; further: nearly all actives have a fitted effect of over 60% in size
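Quantitative HTS format; Huh7 Rab9-luciferase reporter cells (1500/well) receive compound 2 h post-plating, incubate 24 h at 37 °C, then get luciferase reagent for 10 min before luminescence reading.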
A number is an active result; i = inactive; ? = inconclusive; nt = not tested or not shown; [ ] = remark or other dose. A selection: hits, their analogues and other compounds. The true share with any hit is near 9.4%. The call rests on the fitted dose curve; in most records, active means well fitted curve in the direction sought with a large enough effect; inconclusive means small, poorly fitted or top-dose-only effect, or another doubt; inactive means no such curve, though single readings can be large; an effect the other way counts as inactive or inconclusive.

SMILES	NPC1 prom act	ELG1 genotoxic	FLuc modulator	SMN2 splice enh	ELG1 DNA repair	Rab9 promoter act
Cc1nc2ccccc2c2c(N)c3ccccc3n12	i	i	?	i	26µM	i
CC(=O)CSc1nc2ccccc2s1	i	i	i	i	?	i
Cc1occc1C(=O)NCCc1cccc(Cl)c1	?	?	21.3µM	?	?	3.98µM
Cc1cc2nc(-c3ccc(SCc4ccccc4C#N)nc3)[nH]c2cc1C	i	?	9.5µM	11µM	?	?
CCCCNC(=O)CN1C(=O)c2c(c3ccccc3n2C)C1c1ccc(OC)cc1 (stereo not drawn)	nt	nt	i	nt	nt	nt
CC(C)COc1ccc(C(=O)Nc2ccc(SC(F)F)cc2)cc1	?	i	?	?	?	?
CC(C)Nc1cc(C(C)(C)C)nc2c(-c3ccccc3)cnn12	?	?	10.7µM	nt	?	2.82µM
Cn1c(=O)n(C)c2cc(C(N)=O)ccc21	i	i	i[2.3 µM]	22.4µM	?	i
CCC12CN3CC(CC)(CN(C1)C3c1ccc(OCc3ccccc3)cc1)C2=O (stereo not drawn)	nt	nt	i	i	nt	nt
COC(=O)Cc1ccc(NC(=O)c2ccc(Br)o2)cc1	?	18µM	17µM	?	?	?
CC(=O)NC(=S)Nc1sc2c(c1C(N)=O)CCC(C)C2 (stereo not drawn)	2.82µM	?	9.53µM	nt	?	1.58µM
C[C@H](NCCN(C)C)[C@@H]1CCC2C3CCc4cc(O)ccc4[C@H]3CCC21C (stereo partly drawn)	nt	nt	nt	i[9.22 µM]	nt	nt
COc1ccc(CCNC(=O)CN2C(=O)NC(c3ccccc3)(c3ccccc3)C2=O)cc1	nt	i	nt	nt	26µM	nt
O=c1c2c(nc3cc(-c4cccc(Cl)c4)[nH]n13)CCC2	2µM	2.3µM	4.8µM	8.9µM	?	1.6µM
CCc1ccc(C2c3c(-c4cc(C)ccc4O)n[nH]c3C(=O)N2Cc2cccnc2)cc1 (stereo not drawn)	nt	nt	i	i	nt	nt
Cc1ccnc(NC(=O)c2cccs2)c1	3.5µM	?	15µM	?	?	2.2µM
Clc1cccc(-c2csc(-c3nc(-c4ccc(Br)s4)cs3)n2)c1	nt	nt	i	i	nt	nt
Cc1ccc(S(=O)(=O)Nc2cccc(-c3cn4cccc(C)c4n3)c2)c(C)c1	nt	nt	?	i	nt	nt
O=C(Nc1nnc(C(F)(F)F)s1)C1COc2ccccc2O1 (stereo not drawn)	i	i	?	i	?	i
Cn1c(=O)n(C)c2cc(C(=O)O)ccc21	i	i	i	i	i	i
Cc1ccc2nc(C)c(C(=O)N/N=C/c3ccc(C(=O)O)cc3)cc2c1	i	i	5.4µM	nt	i	?
CCCSC1=C(C#N)C(c2ccc(OC)cc2)C2=C(CC(C)(C)CC2=O)N1 (stereo not drawn)	i	i	i	i	i	i
COc1ccc(Nc2oc(-c3ccc(COc4ccccc4C)o3)nc2C#N)cc1	nt	nt	i	nt	nt	nt
COc1ccccc1C(=O)NNC(=O)c1ccc(Br)cc1	i	i	13µM	nt	?	i
CN(Cc1ccccc1)C(=O)COC(=O)c1cc([N+](=O)[O-])ccc1N1CCOCC1	i	i	i	nt	i	i
SMILES	NPC1 prom act	ELG1 genotoxic	FLuc modulator	SMN2 splice enh	ELG1 DNA repair	Rab9 promoter act
O=c1c2ccccc2cnn1-c1ccc(Cl)nn1	i	i	i	i	?	i
Cc1ccc(CNC(=O)C2(S(=O)(=O)c3ccccc3)CC=CC2)cc1	4µM	?	15µM	nt	?	4µM
Cc1ccc2nc(Cl)c3cc(C(=O)NC4CCCCC4)sc3c2c1	nt	nt	i	i	nt	nt
COC(=O)c1cc(NC(=O)c2cccc(F)c2)cc(C(=O)OC)c1	i	i	?	i	?	i
CC(C)C(=O)Nc1ccc(-c2nc3ccccc3c(=O)o2)cc1	i	i	0.3µM	nt	i	i
Cc1ccsc1/C=N/NC(=O)C(N)=O	i	i	?	?	?	i
c1cc2c3c(cccc3c1)NC(c1ccc3c(c1)OCO3)N2	?	i	27µM	nt	i	i
CCOC(=O)NN=C1c2ccccc2-c2ccccc21	i	i	i	nt	i	i
